# Results filed as inconclusive are left out. Calls of active or inactive are those of the source. Cut-off read from the data, not from the text of the source, unless noted: active = potency below about 10 µM; inactive = the rest.
# Target: Lysosomal acid glucosylceramidase (Homo sapiens) (UniProt P04062)
# Assay: Glucocerebrosidase-p2 (AID 348); note: potency is the fitted concentration of half-maximal effect
# Conditions: purified GBA, blue fluorogenic substrate, 40 min
# Outline: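 Normal human glucocerebrosidase (0.2 nM) with blue fluorogenic substrate (80 uM final) in citrate/phosphate pH 5.9 with 10mM sodium taurocholate, 0.01% tween-20; 40 min RT, NaOH/glycine stop; fluorescence Ex 365/Em 440; AC50 from a titration from 0.6 nM upwards.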
# Sequence of Lysosomal acid glucosylceramidase (Homo sapiens) (P04062 whole entry, looked up): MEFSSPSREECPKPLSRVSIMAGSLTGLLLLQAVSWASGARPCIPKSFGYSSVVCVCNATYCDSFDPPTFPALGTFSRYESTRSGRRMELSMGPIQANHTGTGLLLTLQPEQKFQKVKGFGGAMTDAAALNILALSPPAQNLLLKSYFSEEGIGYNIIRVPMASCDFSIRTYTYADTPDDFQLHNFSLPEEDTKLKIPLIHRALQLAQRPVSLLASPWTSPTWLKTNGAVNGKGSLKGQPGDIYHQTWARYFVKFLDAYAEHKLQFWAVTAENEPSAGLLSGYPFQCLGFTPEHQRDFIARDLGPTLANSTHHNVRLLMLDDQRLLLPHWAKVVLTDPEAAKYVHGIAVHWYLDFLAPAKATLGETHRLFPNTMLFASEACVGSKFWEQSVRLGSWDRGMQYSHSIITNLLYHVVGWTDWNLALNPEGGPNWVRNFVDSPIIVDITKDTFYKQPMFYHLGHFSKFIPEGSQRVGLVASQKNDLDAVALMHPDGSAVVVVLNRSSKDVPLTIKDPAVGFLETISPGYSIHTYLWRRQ
row,Structure (SMILES),Potency
1,O=S(=O)(c1ccccc1)N1CCC2(CCCN(Cc3nccs3)C2)CC1,> 11.4 µM (inactive)
2,Cc1cnc(CNc2cc(-c3c(C)noc3C)ncn2)cn1,> 11.4 µM (inactive)
3,N#Cc1cccc(NC(=O)N2CCCC3(CCN(C(=O)c4csnn4)CC3)C2)c1,> 11.4 µM (inactive)
4,COc1ncc2nc(CCc3ccccc3)c(=O)n(Cc3ccc(F)cc3)c2n1,> 11.4 µM (inactive)
5,O=C(c1cnccn1)N1CCC2(CC1)CN(Cc1cc(C(F)(F)F)cc(C(F)(F)F)c1)C2,> 11.4 µM (inactive)
6,O=c1c(-c2ccc(F)c(F)c2)nc2cncnc2n1Cc1ccc(F)cc1,> 11.4 µM (inactive)
7,Cn1cccc1C(=O)N1CCC2(CCCN(c3ccccn3)C2)CC1,> 11.4 µM (inactive)
8,COc1ncc2nc(-c3ccc(F)cc3)c(=O)n(CCC#N)c2n1,> 11.4 µM (inactive)
9,N#Cc1cccc(NC(=O)N2CCCC3(CCN(C(=O)c4cccc(F)c4)CC3)C2)c1,> 11.4 µM (inactive)
10,O=C(c1cnccn1)N1CCC2(CCCN(Cc3nccs3)C2)CC1,> 11.4 µM (inactive)
11,Cn1cccc1C(=O)N1CCC2(CCN(Cc3nccs3)CC2)CC1,> 11.4 µM (inactive)
12,COc1ccc(-c2nc3cnc(N4CCN(C)CC4)nc3n(CCC#N)c2=O)cc1,> 11.4 µM (inactive)
13,COc1ccc(CNc2ncncc2-c2ccoc2)c(OC)c1,> 11.4 µM (inactive)
14,N#Cc1ccc(CN2CCCC3(CCN(S(=O)(=O)c4ccccc4)CC3)C2)cc1,> 11.4 µM (inactive)
15,O=S(=O)(c1ccccc1)N1CCC2(CCCN(Cc3ccncc3)C2)CC1,> 11.4 µM (inactive)
16,COc1ccc(Oc2ncc3nc(C)c(=O)n(CCc4ccccc4)c3n2)cc1,> 11.4 µM (inactive)
17,CN(C)c1ccc(-c2nc(NC3CCNCC3)c3ccccc3n2)cc1,7.09 µM (active)
18,O=c1cnc2cnc(Oc3ccccc3)nc2n1C[C@H]1CCCO1,> 11.4 µM (inactive)
19,COc1cccc(Cn2c(=O)c(C)nc3cnc(N4CCOCC4)nc32)c1,> 11.4 µM (inactive)
20,N#Cc1cccc(NC(=O)N2CCCC3(CCN(C(=O)c4cc(C(F)(F)F)cc(C(F)(F)F)c4)CC3)C2)c1,> 11.4 µM (inactive)

row,Structure (SMILES),Potency
1,O=S(=O)(c1ccccc1)N1CCC2(CC1)CN(Cc1ccccc1)C2,> 11.4 µM (inactive)
2,O=C(c1ccncc1)N1CCC2(CCCN(Cc3ccccc3)C2)CC1,> 11.4 µM (inactive)
3,CNc1nc(-c2ccc(N(C)C)cc2)nc2ccccc12,6.77 µM (active)
4,O=c1c(-c2ccc(F)c(F)c2)nc2cncnc2n1Cc1ccccc1,> 11.4 µM (inactive)
5,COc1ncc2nc(CCc3ccccc3)c(=O)n(Cc3cccs3)c2n1,> 11.4 µM (inactive)
6,O=C(Nc1ccccc1)N1CC2(CCN(C(=O)c3cc(C(F)(F)F)cc(C(F)(F)F)c3)CC2)C1,> 11.4 µM (inactive)
7,COc1ccccc1CN1CCC2(CCNCC2)CC1,> 11.4 µM (inactive)
8,O=c1c(-c2ccccc2)nc2cncnc2n1Cc1ccc(F)cc1,> 11.4 µM (inactive)
9,O=C(c1cc(C(F)(F)F)cc(C(F)(F)F)c1)N1CCC2(CCCN(Cc3ccncc3)C2)CC1,> 11.4 µM (inactive)
10,Cn1c(=O)c(-c2cccs2)nc2cnc(Oc3ccccc3)nc21,> 11.4 µM (inactive)
11,Cc1cnc(CNc2nc(-c3ccc4c(c3)OCO4)nc3ccccc23)cn1,> 11.4 µM (inactive)
12,COc1cccc(Cn2c(=O)cnc3cnc(N4CCOCC4)nc32)c1,> 11.4 µM (inactive)
13,O=C(c1ccco1)N1CCC2(CCCN(Cc3ccccc3)C2)CC1,> 11.4 µM (inactive)
14,COc1ccc(Oc2ncc3ncc(=O)n(Cc4cccc(OC)c4)c3n2)cc1,> 11.4 µM (inactive)
15,COc1ccc(Oc2ncc3ncc(=O)n(CCC#N)c3n2)cc1,> 11.4 µM (inactive)
16,O=C(Oc1ccccc1)N1CCC2(CCCN(c3ccc(-c4ccccc4)cc3)C2)CC1,> 11.4 µM (inactive)
17,COCCn1c(=O)c(C)nc2cnc(OCc3ccccc3)nc21,> 11.4 µM (inactive)
18,COc1cccc(Cn2c(=O)c(C)nc3cnc(Oc4ccccc4)nc32)c1,> 11.4 µM (inactive)
19,CC(=O)N1CCC[C@@]2(CCN(c3ccccc3)C2)C1,> 11.4 µM (inactive)

# Tested on: not listed separately
# Assay: AP1 Signaling Pathway (AID 357; active = well fitted curve in either direction with a large enough effect, not every such curve was filed as active;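 note: ME-180 reporter cells stimulated with EGF at its EC50 level; % is set by controls: 0 for no effect and ±100 for the full control effect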)
# Conditions: ME-180 (cervical carcinoma) AP-1-bla reporter, EGF-induced, beta-lactamase ratio, 5 h; at 7.69 µM (top of the series) unless noted
# Outline: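 Cells are seeded overnight, exposed to compound titrations and an EC50 level of EGF for 5 hours at 37 °C, then loaded with CCF4 dye for 2.5 hours. Beta-lactamase activity under the AP-1 element is read as a blue/green ratio.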
row,Structure (SMILES),"activity change, negative = inhibition"
1,O=S(=O)(c1ccccc1)N1CCC2(CCCN(Cc3nccs3)C2)CC1,-17.2% (inactive)
2,Cc1cnc(CNc2cc(-c3c(C)noc3C)ncn2)cn1,23.4% (inactive)
3,N#Cc1cccc(NC(=O)N2CCCC3(CCN(C(=O)c4csnn4)CC3)C2)c1,6.7% (inactive)
4,COc1ncc2nc(CCc3ccccc3)c(=O)n(Cc3ccc(F)cc3)c2n1,-3.95% (inactive)
5,O=C(c1cnccn1)N1CCC2(CC1)CN(Cc1cc(C(F)(F)F)cc(C(F)(F)F)c1)C2,-17.8% (inactive)
6,O=c1c(-c2ccc(F)c(F)c2)nc2cncnc2n1Cc1ccc(F)cc1,2.91% (inactive)
7,Cn1cccc1C(=O)N1CCC2(CCCN(c3ccccn3)C2)CC1,-9.86% (inactive)
8,COc1ncc2nc(-c3ccc(F)cc3)c(=O)n(CCC#N)c2n1,13.2% (inactive)
9,N#Cc1cccc(NC(=O)N2CCCC3(CCN(C(=O)c4cccc(F)c4)CC3)C2)c1,-6.98% (inactive)
10,O=C(c1cnccn1)N1CCC2(CCCN(Cc3nccs3)C2)CC1,-20.7% (inactive)
11,Cn1cccc1C(=O)N1CCC2(CCN(Cc3nccs3)CC2)CC1,-5.06% (inactive)
12,COc1ccc(-c2nc3cnc(N4CCN(C)CC4)nc3n(CCC#N)c2=O)cc1,23.4% (inactive)
13,COc1ccc(CNc2ncncc2-c2ccoc2)c(OC)c1,-9.49% (inactive)
14,N#Cc1ccc(CN2CCCC3(CCN(S(=O)(=O)c4ccccc4)CC3)C2)cc1,-11.3% (inactive)
15,O=S(=O)(c1ccccc1)N1CCC2(CCCN(Cc3ccncc3)C2)CC1,-20.2% (inactive)
16,COc1ccc(Oc2ncc3nc(C)c(=O)n(CCc4ccccc4)c3n2)cc1,18.2% (inactive)
17,CN(C)c1ccc(-c2nc(NC3CCNCC3)c3ccccc3n2)cc1,4.91% (inactive)
18,O=c1cnc2cnc(Oc3ccccc3)nc2n1C[C@H]1CCCO1,-19.1% (inactive)
19,COc1cccc(Cn2c(=O)c(C)nc3cnc(N4CCOCC4)nc32)c1,-24.9% (inactive)
20,N#Cc1cccc(NC(=O)N2CCCC3(CCN(C(=O)c4cc(C(F)(F)F)cc(C(F)(F)F)c4)CC3)C2)c1,-21.5% (inactive)

row,Structure (SMILES),"activity change, negative = inhibition"
1,O=S(=O)(c1ccccc1)N1CCC2(CC1)CN(Cc1ccccc1)C2,7.31% (inactive)
2,O=C(c1ccncc1)N1CCC2(CCCN(Cc3ccccc3)C2)CC1,-9.7% (inactive)
3,CNc1nc(-c2ccc(N(C)C)cc2)nc2ccccc12,15.8% (inactive)
4,O=c1c(-c2ccc(F)c(F)c2)nc2cncnc2n1Cc1ccccc1,-0.964% (inactive)
5,COc1ncc2nc(CCc3ccccc3)c(=O)n(Cc3cccs3)c2n1,-2.76% (inactive)
6,O=C(Nc1ccccc1)N1CC2(CCN(C(=O)c3cc(C(F)(F)F)cc(C(F)(F)F)c3)CC2)C1,12.7% (inactive)
7,COc1ccccc1CN1CCC2(CCNCC2)CC1,-18.9% (inactive)
8,O=c1c(-c2ccccc2)nc2cncnc2n1Cc1ccc(F)cc1,-20% (inactive)
9,O=C(c1cc(C(F)(F)F)cc(C(F)(F)F)c1)N1CCC2(CCCN(Cc3ccncc3)C2)CC1,7.96% (inactive)
10,Cn1c(=O)c(-c2cccs2)nc2cnc(Oc3ccccc3)nc21,12.2% (inactive)
11,Cc1cnc(CNc2nc(-c3ccc4c(c3)OCO4)nc3ccccc23)cn1,-3.88% (inactive)
12,COc1cccc(Cn2c(=O)cnc3cnc(N4CCOCC4)nc32)c1,-21.3% (inactive)
13,O=C(c1ccco1)N1CCC2(CCCN(Cc3ccccc3)C2)CC1,-8.21% (inactive)
14,COc1ccc(Oc2ncc3ncc(=O)n(Cc4cccc(OC)c4)c3n2)cc1,-25.4% (inactive)
15,COc1ccc(Oc2ncc3ncc(=O)n(CCC#N)c3n2)cc1,-11.3% (inactive)
16,O=C(Oc1ccccc1)N1CCC2(CCCN(c3ccc(-c4ccccc4)cc3)C2)CC1,27% (inactive)
17,COCCn1c(=O)c(C)nc2cnc(OCc3ccccc3)nc21,-16.6% (inactive)
18,COc1cccc(Cn2c(=O)c(C)nc3cnc(Oc4ccccc4)nc32)c1,-12.2% (inactive)
19,CC(=O)N1CCC[C@@]2(CCN(c3ccccc3)C2)C1,-11% (inactive)

# — PubChem BioAssay (NCATS)
